Experimental data from PubChem BioAssay AID504339 (National Center for Advancing Translational Sciences (NCATS), 2011).
The whole screen tested about 390,000 compounds, of which about 17,000 (4.4%) were called active. Roughly 8% stayed inconclusive and do not appear here. The entries come from a sample that favours actives as a whole. Unmarked numbers belong to inactive results. The call rests on the fitted dose curve; in most records, active means well fitted inhibition curve with a large enough effect; inconclusive means small, poorly fitted or top-dose-only effect; inactive means no such curve, though single readings can be large or run the other way.

Biological target: Lysine-specific demethylase 4A (Homo sapiens) (UniProt O75164)
Sequence (O75164 whole entry, looked up, the tested form may be a part): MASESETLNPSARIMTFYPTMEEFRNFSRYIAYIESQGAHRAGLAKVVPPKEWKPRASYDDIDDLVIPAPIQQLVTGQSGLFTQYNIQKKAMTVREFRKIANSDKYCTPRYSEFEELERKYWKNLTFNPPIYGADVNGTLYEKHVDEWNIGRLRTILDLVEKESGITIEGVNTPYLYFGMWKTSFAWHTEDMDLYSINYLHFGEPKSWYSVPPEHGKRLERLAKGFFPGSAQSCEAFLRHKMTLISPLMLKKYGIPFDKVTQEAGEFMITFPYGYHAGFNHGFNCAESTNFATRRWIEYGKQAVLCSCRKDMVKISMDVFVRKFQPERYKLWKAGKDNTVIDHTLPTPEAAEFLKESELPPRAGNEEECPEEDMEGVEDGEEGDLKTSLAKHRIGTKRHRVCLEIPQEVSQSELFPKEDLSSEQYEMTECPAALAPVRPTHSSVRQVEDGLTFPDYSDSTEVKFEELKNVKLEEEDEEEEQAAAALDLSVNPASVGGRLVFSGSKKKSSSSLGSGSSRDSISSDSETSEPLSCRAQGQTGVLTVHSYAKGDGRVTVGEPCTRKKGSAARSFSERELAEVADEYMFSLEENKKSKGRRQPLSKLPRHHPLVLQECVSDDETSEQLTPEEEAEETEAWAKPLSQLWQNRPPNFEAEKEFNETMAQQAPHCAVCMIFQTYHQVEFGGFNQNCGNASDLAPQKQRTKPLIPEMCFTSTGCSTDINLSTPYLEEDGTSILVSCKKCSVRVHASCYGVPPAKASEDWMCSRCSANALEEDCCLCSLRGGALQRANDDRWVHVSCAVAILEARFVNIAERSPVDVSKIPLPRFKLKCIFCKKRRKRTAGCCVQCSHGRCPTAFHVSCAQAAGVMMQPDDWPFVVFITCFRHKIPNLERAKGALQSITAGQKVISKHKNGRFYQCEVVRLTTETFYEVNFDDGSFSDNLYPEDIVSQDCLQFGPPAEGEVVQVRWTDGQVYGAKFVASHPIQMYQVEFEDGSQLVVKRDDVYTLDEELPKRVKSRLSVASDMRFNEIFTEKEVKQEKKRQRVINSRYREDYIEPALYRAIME
Experiment: qHTS Assay for Inhibitors of JMJD2A-Tudor Domain; further: nearly all actives have a fitted effect of over 50% in size
Settings: AlphaScreen JMJD2A-Tudor / H3K4me3 peptide binding; series mostly up to 114 µM; activity change, negative = inhibition: at the top concentration
Source text: JMJD2A is a jumonji-domain-containing lysine demethylase that uses Fe(II) together with 2-OG to effect oxidative demethylation of histones. Methylation is one of many […] modification that affect epigenetic transcription. […] It is proposed that the functions of JmjD2A binding to the histones, is to maintain marks after they are installed and to spread the modifications by […], establishing a self-propagating cycle for rapid methylation over a large area of chromatin. […] Thus, small molecule targeting of the JMJD2A-tudor domain interaction with its target methylhistone mark is expected to enable sophisticated experiments probing the fine regulatory pathways leading to selective demethylation of a given methyllysine locus based on the methylation state of adjacent histone marks. A quantitative high throughput AlphaScreen has been developed to identify small molecule inhibitors based on a protocol published by NCGC and SGC [4].
Although AlphaScreen has significant advantages with its utility in a variety of epigenetic target assays, the primary screening data provided in this deposition should be used with caution due to the prevalence of screening artifacts. The top compound concentration tested was high (>100uM) in this assay, which increases number of actives and potential artifacts. An AlphaScreen counterscreen is highly recommended to be run against any putative actives to eliminate non-specific artifacts. Alternatively, one can use other AlphaScreen assays in PubChem to filter out promiscuous hits.
[1] Lee, J. et al. Distinct binding modes specify the recognition of methylated histone H3K4 and H4K20 by JMJD2A-tudor. Nat Struct Mol Biol. 15(1); 109-11. 2008. PMID: 18084306
[2] Yasgar, et al. Compound Management for Quantitative High-Throughput Screening. JALA. 2008 Apr;13(2):79-89. PMID: 18496600
[3] Inglese, et al. Quantitative high-throughput screening: a titration-based approach that efficiently identifies biological activities in large chemical libraries. Proc Natl Acad Sci. 1;103(31):11473-8. 2006. PMID: 16864780
[4] Quinn et al. A homogeneous method for investigation of methyl-dependent protein-protein interactions in epigenetics. Nucleic Acids Res., 38(2):e11. 2010. PMID: […]
[5] Baell,Holloway. New substructure filters for removal of pan assay interference compounds (PAINS) from screening libraries and for their exclusion in bioassays. J Med Chem. 53(7):2719-40. 2010. PMID: 20131845
NIH Molecular Libraries Probe Production Network [MLPCN]
NIH Chemical Genomics Center [NCGC]
Structural Genomics Consortium (SGC)
To each well of a 1,536w plate, 2ul of JMJD2A-Tudor (final 100nM) and 1ul biotinylated histone peptide methylated at Lys4 [b-H3(1-18)K4me3] (final 50nM) were added in 1x PBS buffer, pH 7.4, containing 0.01% Tween-20, using a nanoliter dispenser. Formation of a protein-peptide complex proceeded at room temperature for 30 min. A Kalypsys pin-tool transferred 23nl of library compound solution in DMSO to each well. Following a 30 min incubation of the protein-peptide complex with compounds at room temperature, a mixture of 40 µg/mL each streptavidin-coated donor and nickel chelate acceptor AlphaScreen beads (final 10 µg/mL) was added in a 1ul dispense for a final volume of 4ul, followed by a brief centrifugation (1000 rpm, 1 min). Plates were incubated protected from the light for 20 min at room temperature. Microplates were then read on an EnVision multilabel plate reader using the 1,536 plate HTS AlphaScreen aperture (excitation time 80 ms, measurement time 240 ms).
On the % scale 0 is the no-effect control and ±100 the full control effect; potency means the concentration at half of the fitted maximal effect.

SMILES | Potency | activity change, negative = inhibition [%]
O=[N+]([O-])c1ccc(Oc2ccc(F)cc2Br)c2ccncc12 | 44.7 µM (active) | –
Cc1ccc(CNC(=O)C2(C(F)(F)F)C/C(=C\CCO)CCCO2)o1 (stereo not given) | – | -18.6
Cc1ccc(OCCSc2nc3ccc(NC(=O)COc4ccc(C)cc4)cc3s2)cc1 | – | -18.9
Cc1ccc2c(c1)c1c(c(=O)n(-c3ccccc3)c(=O)n1CC(=O)c1ccc(Cl)cc1)n2C | – | -6.21
COc1ccc(NC(=O)C2CCCN(S(=O)(=O)c3c(C)[nH]c(=O)[nH]c3=O)C2)c(OC)c1 (stereo not given) | – | 5.82
COc1ccccc1-c1ccnc2[nH]n(-c3ccccc3)c(=O)c12 | – | -30.2
CCOC(=O)c1cc2c(=O)n3ccccc3nc2n(CCCOC)c1=NC(=O)C(C)(C)Oc1ccc(Cl)cc1 | – | 8.53
CCCCN(CC)CCCNC(=O)c1nn(C)c2c1CSc1ccccc1-2 | – | 6.62
CCOc1cccc(-c2nn3c(-c4ccccn4)nnc3s2)c1 | 79.4 µM (active) | –
C=CCc1cc(C)ccc1OCCCn1ccnc1 | 20 µM (active) | –
CCOC(=O)C1=C(CN2CCCCCC2)NC(=O)NC1c1cccc([N+](=O)[O-])c1 (stereo not given) | – | -17.5
CN1C(=O)c2[nH]nc(-c3ccc(F)cc3)c2C1c1ccccn1 (stereo not given) | – | 7.23
C=CCOc1cccc(C2NC(=O)c3ccccc3O2)c1 (stereo not given) | – | -17.8
Cc1n[nH]c(=S)n1/N=C/c1ccc(Br)o1 | 7.94 µM (active) | –
COc1ccc(CNC(=O)c2cc3c(=O)[nH]c4ccc(C)cc4c3s2)c(OC)c1 | – | -7.27
O=C1CC(c2ccc(F)cc2F)c2cc3c(cc2N1)OCO3 (stereo not given) | – | -15.8
COCCNC(=O)CSc1nc(-c2ccccc2)[nH]c1-c1ccc(C)cc1 | – | -23.3
COC(=O)CC1Oc2ccccc2-n2cc(-c3ccccc3)nc21 (stereo not given) | – | -2.24
COc1ccc(CNC(=O)c2cc3c(=O)[nH]c4ccccc4c3s2)cc1 | – | 4.33
O=C(NCCCO)C(=O)Nc1c2c(nn1-c1ccccc1)CSC2 | – | 6.49
Cn1nnnc1Sc1ncnc2scc(-c3ccccc3[N+](=O)[O-])c12 | – | -17.8
CCCn1c2ccccc2c2cnn(CC(=O)NCCCOC(C)C)c(=O)c21 | – | -8.91
CCCNC(=O)CCC(=O)N1Cc2ccccc2Oc2ncccc21 | – | -21
COc1ccccc1C(=O)Nc1ccc(OCc2nnc3c4ccccc4c(C)nn23)cc1 | – | -4.03
Cc1cc(N2C(=O)C(O)=C(C(=O)c3ccc(C)o3)C2c2ccc(OCc3ccccc3)cc2)no1 (stereo not given) | 44.7 µM (active) | –

SMILES | Potency | activity change, negative = inhibition [%]
O=C1C[C@@H](c2ccc3ccccc3c2)N1S(=O)(=O)c1ccccc1[N+](=O)[O-] | – | -23.4
C=CCOc1cccc(CNn2cn[nH]c2=S)c1 | 22.4 µM (active) | –
COc1ccccc1Nc1c2c(nc3ccc(NC(=O)/C=C/c4cc(OC)c(OC)c(OC)c4)cc13)CCCC2 | 15.8 µM (active) | –
CC1CCN(CC(=O)Nc2nccs2)CC1 | – | -12.3
Cc1ccc(/C=N/NC(=O)C2=NNC(c3ccccc3)(c3ccccc3)C2)c(O)c1 | – | -7.05
Cc1ccc(S(=O)(=O)NCCCn2ccnc2)cc1C(=O)NC(C)C | – | -4.42
CCOc1cccc2sc(N3CCN(C(=O)C4CC4)CC3)nc12 | – | -8.44
CCOC(=O)N1CCc2c(sc3c2C(=O)NC(c2ccccc2F)N3)C1 (stereo not given) | – | -10.7
COc1ccc(-c2noc(-c3ccc(N4CCN(c5ccccc5)CC4)c([N+](=O)[O-])c3)n2)cc1OC | – | -11.9
CCOc1ccc(CCNC(=O)c2ccc3c(c2)sc2nc(-c4ccc(F)cc4)cn23)cc1OCC | – | -11.3
Cc1ccc2nc3c(cc(C(=O)NC4CCCCC4)c(=N)n3C(C)C)c(=O)n2c1 | – | -7.61
Cn1c(COc2ccc(Cl)cc2)nc2ccccc2c1=O | 28.2 µM (active) | –
COc1ccccc1-n1c(-c2ccc(C)cc2)cn2c3c(=O)n(C)c(=O)n(C)c3nc12 | – | -27.4
CCN1CCN(CCCNC(=O)c2cnn(-c3ccc(C)cc3C)c2C2CCN(C(=O)OC(C)(C)C)CC2)CC1 | – | -25.9
CCc1ccc(CNCc2c(C(=O)O)n(Cc3ccc(F)cc3Cl)c3cc(OC)ccc23)cc1 | – | -18.7
Cc1cc(C)c(NC(=O)CN2CCCCCC2)c(C)c1 | – | -11.4
Cc1cccc(N2CCN(C(=O)c3oc(=O)c4ccccc4c3-c3ccccc3)CC2)c1C | – | -28
COc1ccc(NC(=O)c2ccc3nc(C(C)C)oc3c2)cc1OC | – | -1.92
COc1cccc(-c2nc(S(=O)(=O)c3ccc(C)cc3)c(NCc3ccccc3)o2)c1 | – | -30.1
Cc1ccc(NC(=O)CSc2nc3c(c(=O)[nH]2)CN(Cc2ccc4c(c2)OCO4)CC3)cc1C | – | -2.32
Cn1ccc(=Nc2ccc(NC(=O)c3ccc(N=c4ccn(C)c5ccc([N+](=O)[O-])cc45)cc3)cc2)cc1 | 56.2 µM (active) | –
C[n+]1ccccc1C1CCCC/C1=N\Nc1ccc([N+](=O)[O-])cc1[N+](=O)[O-] (stereo not given) | – | -2.07
COc1ccc(-c2onc(C)c2C)cc1S(=O)(=O)NCC1CCN(Cc2cccc(F)c2)CC1 | – | -17.2
COc1ccc(C2C(=O)N(C3CCCCCC3)CC(=O)N2CCc2ccc(Cl)cc2)cc1OC (stereo not given) | – | -33.6
Cc1nnc(SCC2=C(C(=O)O)N3C(=O)C(NC(=O)Cn4nc(C)c(Cl)c4C)C3SC2)s1 (stereo not given) | – | -6.9
